Measured values published in the supplement of paper PMC10127200.

Legend:
Test in all cases: Euclidean distance of Cell Painting phenotypic profile (signed KS, 77 features) to DMSO centroid (dimensionless distance); 5 or 10 uM (library dependent); higher = stronger phenotypic change vs DMSO (phenoactivity)
Conditions in all cases: 48 h
786-O = tested on: 786-O
In short: (§1)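 Phenoactivity is defined as the Euclidean distance from a compound profile to the median vehicle profile. Each profile comprised 77 Harmony features, scored as signed Kolmogorov-Smirnov statistics versus same-plate vehicle wells, then plate-position corrected, correlation-weighted and replicate-averaged at the top dose. Five cancer lines and one healthy fibroblast line were exposed to library compounds for 48 h at 10 or 5 uM (0.1% DMSO final).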

A549 = tested on: A549
In short: as §1

DU145 = tested on: DU145
In short: as §1

FB = tested on: FB
In short: as §1

HEPG2 = tested on: HEPG2
In short: as §1

OVCAR4 = tested on: OVCAR4
In short: as §1

Row | SMILES | Euclidean distance (786-O) | Euclidean distance (A549) | Euclidean distance (DU145) | Euclidean distance (FB) | Euclidean distance (HEPG2) | Euclidean distance (OVCAR4)
1 | COc1cc(C2Oc3cc([C@H]4Oc5cc(O)cc(O)c5C(=O)[C@@H]4O)ccc3OC2CO)ccc1O (stereo partly specified) [Silibinin] | 0.696 | 1.28 | 0.646 | 0.713 | 0.547 | 0.847
2 | CC(C)[C@@H](C)/C=C/[C@@H](C)[C@H]1CC[C@H]2C3=CC=C4C[C@@H](O)CC[C@]4(C)[C@H]3CC[C@]12C [Ergosterol] | 1.2 | 1.36 | 1.1 | 0.707 | 0.946 | 1.17
3 | O=C(Nc1nc2cccc(-c3ccc(CN4CCS(=O)(=O)CC4)cc3)n2n1)C1CC1 [Filgotinib (GLPG0634)] | 0.844 | 0.922 | 1.29 | 1.45 | 2.21 | 1.22
4 | CC(C)OC(=O)CCC/C=C\C[C@@H]1[C@@H](/C=C/C(F)(F)COc2ccccc2)[C@H](O)C[C@@H]1O [Tafluprost] | 1.72 | 1.49 | 0.876 | 1.25 | 0.711 | 0.833
5 | CC[C@H]1OC(=O)[C@H](C)[C@@H](O[C@H]2C[C@@](C)(OC)[C@@H](O)[C@H](C)O2)[C@H](C)[C@@H](O[C@@H]2O[C@H](C)C[C@H](N(C)C)[C@H]2O)[C@](C)(O)C[C@@H](C)C(=O)[C@H](C)[C@@H](O)[C@]1(C)O [Erythromycin] | 1.41 | 1.02 | 1.69 | 1.16 | 3.29 | 1.43
6 | COc1cc(N)c(Cl)cc1C(=O)NC1CCN(CCCOc2ccc(F)cc2)CC1OC (stereo unspecified) [Cisapride hydrate] | 0.963 | 1.16 | 0.853 | 1.23 | 0.401 | 1.05
7 | CC(C)(O/N=C(\C(=O)N[C@@H]1C(=O)N2C(C(=O)[O-])=C(C[n+]3ccccc3)CS[C@H]12)c1csc(N)n1)C(=O)O [Ceftazidime] | 1.39 | 0.613 | 0.815 | 1.06 | 0.385 | 1.62
8 | CO/N=C(\C(=O)N[C@@H]1C(=O)N2C(C(=O)O)=C(CSc3nc(C)c(CC(=O)O)s3)CS[C@H]12)c1csc(N)n1 [Cefodizime Sodium] | 0.755 | 1.08 | 1.48 | 0.804 | 0.792 | 0.754
9 | Cc1ccc(C(=O)c2cc(O)c(O)c([N+](=O)[O-])c2)cc1 [Tolcapone] | 0.991 | 1.18 | 1.08 | 0.848 | 0.591 | 1.5
10 | O=C1C(CC[S+]([O-])c2ccccc2)C(=O)N(c2ccccc2)N1c1ccccc1 (racemic) [(+/-)-Sulfinpyrazone] | 1.01 | 1.79 | 1.38 | 1.22 | 0.755 | 0.993
11 | CC[C@H](Nc1ncnc2[nH]cnc12)c1nc2cccc(F)c2c(=O)n1-c1ccccc1 [CAL-101 (Idelalisib. GS-1101)] | 1.28 | 0.736 | 1.32 | 1.79 | 0.747 | 1.56
12 | CC(=C(CCOC(=O)C(C)C)SSC(CCOC(=O)C(C)C)=C(C)N(C=O)Cc1cnc(C)nc1N)N(C=O)Cc1cnc(C)nc1N (stereo in doubt) [Sulbutiamine] | 1.35 | 0.871 | 0.854 | 1.12 | 0.637 | 1.49
13 | N[C@H](C(=O)O)[C@H](O)c1ccc(O)c(O)c1 [Droxidopa] | 0.967 | 0.876 | 0.724 | 0.744 | 1.01 | 0.873
14 | N[C@@H](C(=O)N[C@@H]1C(=O)N2C(C(=O)O)=C(Cl)CS[C@H]12)c1ccccc1 [Cefaclor] | 1.19 | 0.817 | 0.688 | 0.8 | 0.709 | 1.53
15 | CCN1C[C@H](C)n2c(c(O)c3c(=O)n(Cc4ccc(F)c(Cl)c4)nc(C(=O)NC)c32)C1=O | 1.08 | 0.61 | 1.05 | 0.927 | 0.645 | 1
16 | CS(=O)(=O)n1cc2c(n1)CN([C@H]1CO[C@H](c3cc(F)ccc3F)[C@@H](N)C1)C2 [Omarigliptin (MK-3102)] | 1.02 | 2.02 | 1.89 | 1.7 | 2.25 | 2.16
17 | CC[N+](C)(C)c1cccc(O)c1 [Edrophonium chloride] | 0.852 | 0.865 | 0.738 | 0.728 | 0.598 | 0.943
18 | CN1C(C(=O)Nc2ccccn2)=C(O)c2sc(Cl)cc2S1(=O)=O [Lornoxicam] | 0.853 | 0.623 | 0.95 | 0.965 | 1 | 0.799
19 | N=C1CCCN1Cc1[nH]c(=O)[nH]c(=O)c1Cl.O=c1[nH]c(=O)n([C@H]2C[C@H](O)[C@@H](CO)O2)cc1C(F)(F)F | 3.51 | 3.48 | 3.37 | 1.25 | 3 | 3.04
20 | NC1CCN(c2nc3c(cc2F)c(=O)c(C(=O)O)cn3-c2ccc(F)cc2F)C1 (stereo unspecified) [Tosufloxacin p-Toluenesulfonate Hydrate] | 0.975 | 1.03 | 0.829 | 1.12 | 0.47 | 1.3
21 | COc1ccccc1Oc1c(NS(=O)(=O)c2ccc(C(C)(C)C)cc2)nc(-c2ncccn2)nc1OCCO [Bosentan Hydrate] | 1.35 | 0.814 | 0.826 | 0.916 | 0.41 | 1.04
22 | NC(=O)N1c2ccccc2CC(=O)c2ccccc21 [Oxcarbazepine] | 2.18 | 1.39 | 1.26 | 1.19 | 1.13 | 1.57
23 | Oc1cc(O)c2c(c1)OC(c1ccc(O)c(O)c1)C(O)C2 (single isomer, unassigned; (+)) [(+)-Catechin] | 0.785 | 0.904 | 0.506 | 0.842 | 0.247 | 0.849
24 | CCn1c2ccccc2c2cc(Nc3ccnc(NCCCN4CCOCC4)n3)ccc21 | 3.23 | 2.84 | 1.12 | 2.94 | 2.27 | 1.98
25 | Clc1ccc(Nc2nnc(Cc3ccncc3)c3ccccc23)cc1 [Vatalanib (PTK787) 2HCl] | 1.01 | 1.05 | 1.47 | 1.53 | 1.42 | 1.29
26 | O=C(c1ccc(/C=C/c2n[nH]c3ccccc23)cc1)N1CCNCC1 | 3.16 | 3.89 | 3.66 | 3.31 | 2.78 | 3.53
